# Experimental data reported in PubChem BioAssay AID652126 (The Scripps Research Institute Molecular Screening Center, 2013).
# In all, about 370,000 compounds went through this assay and about 3,700 (1%) were called active. For the sample, actives were picked, then their nearest neighbours and some compounds at random. Values without a mark were called inactive.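 The calls were made as follows: active = activation above the mean over all tested compounds plus 3 SD (cut at about 0.9% in these data); inactive = the rest.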
# System: Nuclear hormone receptor DAF-12 (Strongyloides stercoralis)
# Assay: ssDAF-12 driven luciferase reporter activation – cell-based, luminescence, HEK293, GRIP1 co-expression, lit1-tk-luc, primary screen (AID 652126);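 also: 0% = DMSO-only wells and 100% = 3 µM delta7-dafachronic acid wells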
# Conditions: HEK293 ssDAF-12/GRIP1 lit1-tk-luc reporter, at 6.8 µM, hits give high values, % of 3 µM dafachronic acid response
row,SMILES,activation
1,Cc1ccc(NC(=O)c2cc(C)nn2-c2ccccc2)c(C)c1,-1.78%
2,COC(=O)C1CN(CCc2ccccc2)CCS(=O)(=O)N1Cc1ccc(F)cc1 (stereo unspecified),-0.95%
3,CC(C)Oc1ccc(C(=O)NCC(=O)Nc2ccc3c(c2)CCC3)cc1,-0.37%
4,c1ccc(Cc2c(-c3ccco3)nc3c4ccccc4ccn23)cc1,3.52% (active)
5,O=C(c1cc(COc2ccc(F)cc2F)on1)N1CCOCC1,0.37%
6,CC1CCN(c2ccc(C(=O)O)cc2NS(=O)(=O)c2ccc(Br)s2)CC1,-1.7%
7,CCOC(=O)c1nnn(CC(=O)Nc2cccc(F)c2)c1C(=O)OCC,-1.33%
8,Cc1cc(C(F)(F)F)c(C#N)c(SCC(=O)NC2CC2)n1,-1.36%
9,Cc1ccc(C2=NN(C)c3nc4ccccc4n3C2)cc1,1.2% (active)
10,COc1cccc(CSc2nnc(-c3cccnc3)n2Cc2ccccc2)c1,-1.73%
11,Oc1ccccc1-c1cc(-c2ccc(Cl)cc2)n[nH]1,3.08% (active)
12,CC(=O)Nc1ccc(OC[C@@H](O)CN2CCC(C(O)(c3ccccc3)c3ccccc3)CC2)cc1,-0.46%
13,CSCCNC(=O)c1ccc2nc(Cc3ccccc3F)oc2c1,1.4% (active)
14,NC(=O)C1(N2CCCCC2)CCN(C(=O)c2ccc(C#Cc3ccccc3)o2)CC1,-1.3%
15,CCN(CC)c1nc(-c2ccccc2)cc(C(F)(F)F)c1C#N,-0.98%
16,COc1ccc(N2CCN(CCNS(=O)(=O)c3ccc(C(C)(C)C)cc3)CC2)cc1,-0.72%
17,COC(=O)[C@]1(C#N)CC(=O)N(CC2CCCCC2)[C@@H]1c1ccccc1,0.53%
18,Cc1ccc(C2=CCN(C)C(=O)N2c2ccc(Cl)cc2)cc1,-0.59%
19,N#Cc1ccc(C2N=C(c3ccccc3)NO2)cc1 (stereo unspecified),0.03%
20,OC(COc1ccc2ccccc2c1)Cn1cncn1 (stereo unspecified),-0.42%
21,COc1ccc(N2CCN(CCNS(=O)(=O)c3ccc(Cl)s3)CC2)cc1,-0.86%
22,COc1ccccc1C(=O)NC1CCCCN(C(C)C)C1=O (stereo unspecified),-0.64%

row,SMILES,activation
1,C=CCn1c(SCC(=O)Nc2ccc(NC(C)=O)cc2)nc2sc(C)c(C)c2c1=O,-1.09%
2,Cc1cccc(Nc2nc(-c3ccccc3)cs2)n1,2.9% (active)
3,Cc1ccc(NC(=O)c2csc3c2CCCC3)cc1,1.46% (active)
4,COCC(=O)N[C@@H]1C[C@@H]2O[C@@H](CO)CC[C@@H]2O[C@@H]1CCc1ccc(-c2ccccc2)cc1,-1.17%
5,FC(F)(F)c1ccc2c3n(nc2c1)CCN=C3c1ccc(Cl)cc1,1.01% (active)
6,COCCCNc1nc2ccccc2nc1NS(=O)(=O)c1ccc(F)cc1,-0.23%
7,Cc1ccc(-n2cc3ccc([N+](=O)[O-])cc3n2)cc1,1.77% (active)
8,CC/C(O)=C1\C(=O)CC(C)(C)CC1=NCCc1nc2ccccc2[nH]1,-1.35%
9,CCOC(=O)[C@]12CCCCC/C=C\1N(Cc1ccc(OC)cc1)C(=O)[C@H]2CC(=O)N1CCOCC1,-0.98%
10,CC(=O)O[C@@]1(C(C)=O)CCC2[C@H]3C=C(C)C4=CC(=O)CC[C@@]4(C)C3CC[C@]21C (stereo partly specified),-1.19%
11,COc1ccc(-c2csc(C(O)c3cccc(Cl)c3)n2)cn1 (stereo unspecified),-1.06%
12,c1ccc(C2=Nc3cccc4cccc(c34)N2)cc1,1.19% (active)
13,C[C@@H]1CN([C@@H](C)CO)C(=O)c2cccc(NC(=O)Nc3cccc4ccccc34)c2O[C@H]1CN(C)S(=O)(=O)c1ccccc1F,-2.39%
14,CN(CCc1ccccc1)c1ccc([N+](=O)[O-])cn1,-0.22%
15,Cc1ccc(NC(=O)Cc2nc(COC(=O)C(C)NS(=O)(=O)c3ccc(C)cc3)cs2)cc1 (stereo unspecified),0.98% (active)
16,N#Cc1c(NC(=O)C2CCCO2)sc2c1CCCCC2 (stereo unspecified),2.81% (active)
17,COc1ccc2nc(-c3ccccn3)ccc2c1,0.98% (active)
18,Nc1nonc1C(=O)NCCc1ccccc1,-1.42%
19,O=C(c1cc(C2CCCCN2S(=O)(=O)c2ccccc2)on1)N1CCOCC1 (stereo unspecified),-1.54%
20,O=C(NC1CCC1)c1ccc(C#Cc2cccc(F)c2)c[n+]1[O-],-1.07%
21,CCOc1ccc2c(c1)C(c1ccc(C)cc1)=NNC(c1ccc(C)cc1)=N2,-0.66%
22,Cc1nn(CCOc2ccccc2)c(=O)n1-c1ccccc1F,1.79% (active)

row,SMILES,activation
1,O=C1CCC2(CCC(c3ccc(Cl)cc3)CC2)N1CCO (stereo unspecified),-1.42%
2,O=C(CSc1nnc(COc2ccccc2)n1Cc1ccco1)c1ccc2ccccc2c1,-1.35%
3,Cc1cc(N=Nc2ccc3ccccc3c2)ccc1O,1.92% (active)
4,O=C(C1CCCN1S(=O)(=O)c1ccccc1)N1CCc2ccccc2C1 (stereo unspecified),-1.12%
5,O=C(NC(=S)Nc1cccc2c(O)cccc12)c1cccc(Br)c1,-1.15%
6,c1ccc(-c2c[nH]c(-c3ccccc3)c2)cc1,0.36%
7,CC[C@@H](CCC(=O)N(c1ccccc1)c1ccccc1)C1CC1,-1.64%
8,Cc1ccccc1CS(=O)(=O)Cc1ccc(C(=O)Nc2ccc(Cl)cc2)o1,-2.4%
9,COc1ccc(N2CCN(CCNS(=O)(=O)c3ccc([N+](=O)[O-])cc3)CC2)cc1,-1.33%
10,CCOC(=O)C1=C(C)NC2=C(C(=O)CC(C)(C)C2)C1c1ccc2c(c1)OCO2 (stereo unspecified),-1.32%
11,O=C(Nc1nnc(-c2ccccc2)o1)c1cccc(S(=O)(=O)N2CCOCC2)c1,-0.75%
12,O=C(Nc1ccc2ccccc2c1)Nc1ccc2snnc2c1,-0.89%
13,Cc1ccc(NC(=O)Cc2cccc(F)c2)c(S(=O)(=O)N2CCOCC2)c1,-0.55%
14,COC(=O)c1ccc(NC(=S)Nc2cccc(C)n2)cc1,-0.35%
15,O=C(CNC1CCCCC1)NCC1(c2ccccc2)CCCC1,-1.46%
16,COCCNc1nc(N)c([N+](=O)[O-])c(NCCO)n1,-1.31%
17,Cc1cc(C)cc(NC(=O)N2CCC(N(C)CCC(C)C)CC2)c1,-1.43%
18,CCc1cc(C(c2ccccc2OC)N2CCOCC2)c(NC(=O)c2ccccc2)s1 (stereo unspecified),-1.1%
19,CCOC(=O)N1CCN(C(=O)C[C@@H]2C(=O)N(CCc3ccc(Cl)cc3)C3=CCCC[C@]32C(=O)OCC)CC1,-1.59%
20,Cc1ccc(S(=O)(=O)N2[C@@H](c3ccccc3F)C(C(=O)O)=CC[C@H]2c2ccc(Cl)cc2)cc1,-1.05%
21,CC(=O)NC(c1cccc(F)c1)c1nc(-c2cccc(F)c2)cs1 (stereo unspecified),-0.87%
22,Cc1ccc(Cn2cc(CN3[C@@H](CC(C)C)COc4ccc(Cl)cc4S3(=O)=O)nn2)cc1,-1.11%

row,SMILES,activation
1,CC(C)N1CCCCC(NC(=O)c2ccc3ccccc3c2)C1=O (stereo unspecified),-0.75%
2,O=C(CSc1nnc(-c2ccccc2)n1Cc1ccco1)Nc1ccccc1-c1ccccc1,-1.67%
3,COc1ccc(C(=O)OCC(=O)NCC2CCCO2)cc1[N+](=O)[O-] (stereo unspecified),-1.82%
4,CCCC[C@H](C(=O)N(CC)c1ccccc1)[C@@H](O)c1ccc2ccccc2c1,-1.15%
5,Cc1cccc(-n2c(O)c(C=Nc3ccccc3N)c(=O)[nH]c2=O)c1,1.8% (active)
6,COc1ccccc1OCc1nc2ccccc2s1,2.57% (active)
7,CCN(CC)CC(=O)Nc1sc2c(c1C(=O)c1ccccc1C)CCC2,-1.11%
8,COc1ccc(-n2c(SCC(=O)Nc3ccc(C)c(Cl)c3)nc3ccccc3c2=O)cc1,-2.01%
9,COC(=O)C1CN(CC(C)C)CCS(=O)(=O)N1Cc1ccc(F)cc1 (stereo unspecified),-1.13%
10,CSc1nc(C)nc(C2CC2)c1C#N,-1.49%
11,COC(=O)C[C@@H]1CC[C@@H]2[C@H](COc3ccc(NC(=O)c4cccc(F)c4)cc3C(=O)N2C)O1,-1.32%
12,COc1cccc(N(C)C(=O)[C@@H](C)[C@@H](O)c2ccc3ccccc3c2)c1,-1.07%
13,CCc1ccccc1NC(=O)CSc1nnc(-c2cccs2)o1,-1.52%
14,COC(=O)C1CN(Cc2ccc(F)cc2)CCS(=O)(=O)N1Cc1ccc(Cl)cc1 (stereo unspecified),-1.29%
15,O=C(CSc1nc2ccccc2nc1N1CCCCC1)N1CCN(S(=O)(=O)c2cccc([N+](=O)[O-])c2)CC1,-0.71%
16,c1ccc(C2c3[nH]c4ccccc4c3CCN2Cc2cccn2-c2cccnc2)nc1 (stereo unspecified),-1.17%
17,COC(=O)[C@]12C[C@H](CC(=O)NCc3ccccc3)C(=O)N(CCC3=CCCCC3)C1=C[C@H](C(C)C)O[C@@H]2C1CC1,-1.77%
18,O=C(O)CC(Cc1ccccc1)C(=O)Nc1ccc([N+](=O)[O-])cc1 (stereo unspecified),-1.24%
19,Cc1ccc(-c2nc3c(C)cc(Br)cn3c2Cc2ccccc2)cc1,-0.47%
20,OCCC1CN(Cc2cccn2-c2nccs2)CCN1CCc1ccccc1 (stereo unspecified),1.5% (active)
